Molecules are shown by their SMILES. Records with an inconclusive call do not appear. Unmarked numbers belong to inactive results. The call rests on the fitted dose curve; in most records, active means well fitted curve in either direction with a large enough effect (not every such curve was filed as active); inconclusive means small, poorly fitted or top-dose-only effect, or another doubt; inactive means flat fitted curve, though single readings scatter.
On the % scale 0 is the no-effect control and ±100 the full control effect.

A short description of the first experiment: AP1 Signaling Pathway (AID 357).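 Further: ME-180 reporter cells stimulated with EGF at its EC50 level.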 The following applies: ME-180 (cervical carcinoma) AP-1-bla reporter, EGF-induced, beta-lactamase ratio, 5 h; at 17.2 µM (top of the series) unless noted. In short, it runs like this:
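Modulation of EGF-driven AP-1 transcription was assessed with a beta-lactamase reporter in ME-180 cells. Compound and EC50 EGF were co-incubated 5 hours at 37 °C before 2.5-hour CCF4 loading at room temperature and dual-emission reading.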
For `CCCCSc1nnc(-c2ccc(NC(C)=O)cc2)n1C`, the activity change, negative = inhibition was -14.2%.

On to `S=c1[nH]nc(-c2ccco2)n1Cc1ccccc1`, for which the activity change, negative = inhibition was 6.39%.

With `CCCC(C)n1[nH]c(=O)cc1N` (stereo not given), the activity change, negative = inhibition was 11.2%.

Regarding `CC(=O)N/C(=N/c1nc(C)cc(C)n1)Nc1ccc(NC(C)=O)cc1`, the activity change, negative = inhibition was -2.08%.

Take `CC(NC(=O)Nc1nnc(C(F)(F)F)s1)(C(F)(F)F)C(F)(F)F`: the activity change, negative = inhibition is -3.33%.

Regarding `Cc1cc(C)nc(NC2=NCC(=O)N2c2cccc(Cl)c2)n1`, the activity change, negative = inhibition was 3.62%.

In the case of `COc1cc(C2C(C(C)=O)=C(O)C(=O)N2c2ccc(Br)cn2)ccc1O` (stereo not given), the activity change, negative = inhibition was 2.47%.

For `CCn1c(SCC(=O)NCc2ccco2)nnc1-c1ccc(N)cc1`, the activity change, negative = inhibition was 0.344%.

On to `Cc1cccc(-c2nnc3n2N=C(c2ccc(Br)cc2)CS3)c1`, for which the activity change, negative = inhibition is 11.1%.

For `C=CCn1c(SCC(=O)c2ccccc2)nnc1-c1ccc2c(c1)OCO2`, the activity change, negative = inhibition is -7.81%.

As to `NC(=O)C1CCN(C2OC(=O)c3ccccc32)CC1` (stereo not given), the activity change, negative = inhibition was 2.97%.

As for `CCOC(=O)NC(Nc1cc(C)on1)(C(F)(F)F)C(F)(F)F`, the activity change, negative = inhibition is 20.3%.

On to `CCc1nc(NCC(C)C)c(C#N)c2c1COC(C)(C)C2`, for which the activity change, negative = inhibition is -11.6%.

For the molecule `CC1CCN(c2ncnc3c2cnn3Cc2ccc(Cl)cc2)CC1`, the activity change, negative = inhibition is -26%.

With `CCOc1ccccc1C(=O)NCCCCCC(=O)O`, the activity change, negative = inhibition was -1.91%.

For `O=C(O)c1cnn2c(C(F)(F)F)cc(-c3ccco3)nc12`, the activity change, negative = inhibition was 11%.

With `COc1ccc(C(=O)Cn2c(N3CCCCC3)nc3c2c(=O)n(C)c(=O)n3C)cc1OC`, the activity change, negative = inhibition is 14.7%.

On to `COc1cc(-c2nn3c(-c4ccccn4)nnc3s2)cc(OC)c1OC`, for which the activity change, negative = inhibition is 1.69%.

For the molecule `Cn1cccc1/C=N/n1cnnc1`, the activity change, negative = inhibition is -2.1%.

In the case of `O=C1CCC(=O)N1CN(C(=O)c1ccco1)c1ccc(Cl)c(Cl)c1`, the activity change, negative = inhibition is -6.31%.

For the molecule `O=C1[C@@H]2[C@H](C(=O)N1O)[C@H]1C=C[C@@H]2C1`, the activity change, negative = inhibition was 5.39%.

Regarding `CCC(=O)Nc1cc(-c2nn(C)c(=O)c3ccccc23)ccc1N1CCCCC1`, the activity change, negative = inhibition is -16.8%.

Take `COC(=O)c1cc2c(=O)n3cccc(C)c3nc2n(Cc2cccnc2)c1=N`: the activity change, negative = inhibition is 7.65%.

`O=C(NCCc1ccccc1)/C(=N\O)c1ccccc1`: the activity change, negative = inhibition was -2.29%.

As for `Cc1ccc(C(=O)/C=C/Nc2cccc(O)c2)cc1`, the activity change, negative = inhibition was 10.4%.

For the molecule `O=C(O)CCCC(=O)N1CCN(C(c2ccccc2)c2ccccc2)CC1`, the activity change, negative = inhibition is 1.43%.

In the case of `CCCCOc1ccccc1/C=c1/sc2nc(-c3oc4ccccc4c3C)nn2c1=O`, the activity change, negative = inhibition is 4.54%.

With `CCOC(=O)C1CCN(C(C)=C2C(=O)c3ccccc3C2=O)CC1`, the activity change, negative = inhibition is 2.67%.

Regarding `CC(C)C1Cc2c(sc3c2c(=O)n(Cc2ccccc2)c2nncn32)CO1` (stereo not given), the activity change, negative = inhibition is -0.408%.

Consider `CCOC(=O)c1cc2cc(OC)ccc2[nH]1`, for which the activity change, negative = inhibition was -4.55%.

As to `COc1cccc(/C(O)=C2\C(=O)C(=O)N(c3ccccn3)C2c2ccccc2OC)c1` (stereo not given), the activity change, negative = inhibition is -8.01%.

`CCOC(=O)c1ccc(NC(=O)CCC(CC)C(=O)O)cc1` (stereo not given): the activity change, negative = inhibition is -2.51%.

In the case of `COC(=O)C(NC(C)=O)(Nc1ccccn1)C(F)(F)F` (stereo not given), the activity change, negative = inhibition was -1.38%.

For `O=C1CC(NCc2ccncc2)C(=O)N1c1ccc(Cl)cc1` (stereo not given), the activity change, negative = inhibition is -15.8%.

As for `CC(=O)N(Cc1ccccc1)c1ccc(C(=O)O)cc1`, the activity change, negative = inhibition was 1.39%.

Regarding `CC(=O)OCc1c(COC(C)=O)[n+](=O)c2ccccc2n1[O-]`, the activity change, negative = inhibition is 8.53%.

In the case of `COc1ccc(C(=O)c2oc3nc(C)cc(C)c3c2N)cc1`, the activity change, negative = inhibition was -14.2%.

On to `CCN(CC)CCCN1C(=O)C(=O)/C(=C(/O)c2ccc3c(c2)CC(C)O3)C1c1cccnc1` (stereo not given), for which the activity change, negative = inhibition was 4.22%.

On to `O=C1CCCN1c1ccc(S(=O)(=O)NCc2ccco2)cc1`, for which the activity change, negative = inhibition is 1.18%.

Regarding `Cc1ccc(N(Cc2cc3ccccc3[nH]c2=O)C(=O)c2ccco2)c(C)c1`, the activity change, negative = inhibition is -26.3%.

A further experiment can be described thus: NFAT Signaling Pathway (AID 444).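 Further: carbachol stimulus at about its EC50 of 1 µM final.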 The following applies: Jurkat NFAT-bla M1, carbachol, beta-lactamase ratio, 5 h; at 17.2 µM (top of the series) unless noted. In short, it runs like this:
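Read-out: CCF4 FRET ratio (460 nm/530 nm) after 1 h RT dye loading, used for %activity and AC50 from titration series. Cells: Jurkat NFAT-β-lactamase/M1 line, treated with compound plus 1 uM carbachol for 5 h, 37 °C.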
Regarding `CCCCSc1nnc(-c2ccc(NC(C)=O)cc2)n1C`, the activity change, negative = inhibition was 12.4%.

Turning to `S=c1[nH]nc(-c2ccco2)n1Cc1ccccc1`, the activity change, negative = inhibition is 3.89%.

For the molecule `CCCC(C)n1[nH]c(=O)cc1N` (stereo not given), the activity change, negative = inhibition is 8.48%.

As for `CC(=O)N/C(=N/c1nc(C)cc(C)n1)Nc1ccc(NC(C)=O)cc1`, the activity change, negative = inhibition is -3.91%.

`CC(NC(=O)Nc1nnc(C(F)(F)F)s1)(C(F)(F)F)C(F)(F)F`: the activity change, negative = inhibition was 0.893%.

With `Cc1cc(C)nc(NC2=NCC(=O)N2c2cccc(Cl)c2)n1`, the activity change, negative = inhibition is -0.714%.

For the molecule `COc1cc(C2C(C(C)=O)=C(O)C(=O)N2c2ccc(Br)cn2)ccc1O` (stereo not given), the activity change, negative = inhibition is -15.5%.

With `CCn1c(SCC(=O)NCc2ccco2)nnc1-c1ccc(N)cc1`, the activity change, negative = inhibition was 16.3%.

For the molecule `Cc1cccc(-c2nnc3n2N=C(c2ccc(Br)cc2)CS3)c1`, the activity change, negative = inhibition was -1.71%.

Regarding `C=CCn1c(SCC(=O)c2ccccc2)nnc1-c1ccc2c(c1)OCO2`, the activity change, negative = inhibition was 16.5%.

`NC(=O)C1CCN(C2OC(=O)c3ccccc32)CC1` (stereo not given): the activity change, negative = inhibition was 1.22%.

As for `CCOC(=O)NC(Nc1cc(C)on1)(C(F)(F)F)C(F)(F)F`, the activity change, negative = inhibition is -2.55%.

As for `CCc1nc(NCC(C)C)c(C#N)c2c1COC(C)(C)C2`, the activity change, negative = inhibition was -0.964%.

`CC1CCN(c2ncnc3c2cnn3Cc2ccc(Cl)cc2)CC1`: the activity change, negative = inhibition is -2.2%.

Turning to `CCOc1ccccc1C(=O)NCCCCCC(=O)O`, the activity change, negative = inhibition was 2.57%.

For the molecule `O=C(O)c1cnn2c(C(F)(F)F)cc(-c3ccco3)nc12`, the activity change, negative = inhibition was 1.41%.

Take `COc1ccc(C(=O)Cn2c(N3CCCCC3)nc3c2c(=O)n(C)c(=O)n3C)cc1OC`: the activity change, negative = inhibition was 21%.

On to `COc1cc(-c2nn3c(-c4ccccn4)nnc3s2)cc(OC)c1OC`, for which the activity change, negative = inhibition was 10.9%.

In the case of `Cn1cccc1/C=N/n1cnnc1`, the activity change, negative = inhibition was -1.22%.

As for `O=C1CCC(=O)N1CN(C(=O)c1ccco1)c1ccc(Cl)c(Cl)c1`, the activity change, negative = inhibition was -5.89%.

Turning to `O=C1[C@@H]2[C@H](C(=O)N1O)[C@H]1C=C[C@@H]2C1`, the activity change, negative = inhibition was -15.3%.

In the case of `CCC(=O)Nc1cc(-c2nn(C)c(=O)c3ccccc23)ccc1N1CCCCC1`, the activity change, negative = inhibition is -13.8%.

Take `COC(=O)c1cc2c(=O)n3cccc(C)c3nc2n(Cc2cccnc2)c1=N`: the activity change, negative = inhibition was -10.7%.

As for `O=C(NCCc1ccccc1)/C(=N\O)c1ccccc1`, the activity change, negative = inhibition was 11.6%.

For `Cc1ccc(C(=O)/C=C/Nc2cccc(O)c2)cc1`, the activity change, negative = inhibition was 1.57%.

As for `O=C(O)CCCC(=O)N1CCN(C(c2ccccc2)c2ccccc2)CC1`, the activity change, negative = inhibition was 7.29%.

In the case of `CCCCOc1ccccc1/C=c1/sc2nc(-c3oc4ccccc4c3C)nn2c1=O`, the activity change, negative = inhibition was -23.5%.

With `CCOC(=O)C1CCN(C(C)=C2C(=O)c3ccccc3C2=O)CC1`, the activity change, negative = inhibition was 4.7%.

Take `CC(C)C1Cc2c(sc3c2c(=O)n(Cc2ccccc2)c2nncn32)CO1` (stereo not given): the activity change, negative = inhibition was -11.6%.

Turning to `CCOC(=O)c1cc2cc(OC)ccc2[nH]1`, the activity change, negative = inhibition is -5%.

`COc1cccc(/C(O)=C2\C(=O)C(=O)N(c3ccccn3)C2c2ccccc2OC)c1` (stereo not given): the activity change, negative = inhibition was 11.4%.

Regarding `CCOC(=O)c1ccc(NC(=O)CCC(CC)C(=O)O)cc1` (stereo not given), the activity change, negative = inhibition was -11.6%.

As to `COC(=O)C(NC(C)=O)(Nc1ccccn1)C(F)(F)F` (stereo not given), the activity change, negative = inhibition is 5.18%.

For the molecule `O=C1CC(NCc2ccncc2)C(=O)N1c1ccc(Cl)cc1` (stereo not given), the activity change, negative = inhibition is 13.2%.

Turning to `CC(=O)N(Cc1ccccc1)c1ccc(C(=O)O)cc1`, the activity change, negative = inhibition was -12.1%.

Turning to `CC(=O)OCc1c(COC(C)=O)[n+](=O)c2ccccc2n1[O-]`, the activity change, negative = inhibition is -3.2%.

Consider `COc1ccc(C(=O)c2oc3nc(C)cc(C)c3c2N)cc1`, for which the activity change, negative = inhibition is 13%.

On to `CCN(CC)CCCN1C(=O)C(=O)/C(=C(/O)c2ccc3c(c2)CC(C)O3)C1c1cccnc1` (stereo not given), for which the activity change, negative = inhibition is 11.9%.

`O=C1CCCN1c1ccc(S(=O)(=O)NCc2ccco2)cc1`: the activity change, negative = inhibition was -10.1%.

Regarding `Cc1ccc(N(Cc2cc3ccccc3[nH]c2=O)C(=O)c2ccco2)c(C)c1`, the activity change, negative = inhibition was 25.5%.
